Assay outcomes deposited in PubChem BioAssay by National Center for Advancing Translational Sciences (NCATS).
USP1-UAF1 inh = blocks the human USP1/UAF1 deubiquitinase complex; O94782; Potency, µM (top dose mostly 57.1 µM), without a hit: at the top dose activity change, negative = inhibition, usual class: inhibitors; recombinant USP1/UAF1, Ub-Rhodamine cleavage fluorescence; 390,000 compounds, 0.23% hits; note: % is set by controls: 0 for no effect and ±100 for the full control effect; nearly all actives have a fitted effect of over 60% in size
Target sequence (O94782 whole entry, looked up): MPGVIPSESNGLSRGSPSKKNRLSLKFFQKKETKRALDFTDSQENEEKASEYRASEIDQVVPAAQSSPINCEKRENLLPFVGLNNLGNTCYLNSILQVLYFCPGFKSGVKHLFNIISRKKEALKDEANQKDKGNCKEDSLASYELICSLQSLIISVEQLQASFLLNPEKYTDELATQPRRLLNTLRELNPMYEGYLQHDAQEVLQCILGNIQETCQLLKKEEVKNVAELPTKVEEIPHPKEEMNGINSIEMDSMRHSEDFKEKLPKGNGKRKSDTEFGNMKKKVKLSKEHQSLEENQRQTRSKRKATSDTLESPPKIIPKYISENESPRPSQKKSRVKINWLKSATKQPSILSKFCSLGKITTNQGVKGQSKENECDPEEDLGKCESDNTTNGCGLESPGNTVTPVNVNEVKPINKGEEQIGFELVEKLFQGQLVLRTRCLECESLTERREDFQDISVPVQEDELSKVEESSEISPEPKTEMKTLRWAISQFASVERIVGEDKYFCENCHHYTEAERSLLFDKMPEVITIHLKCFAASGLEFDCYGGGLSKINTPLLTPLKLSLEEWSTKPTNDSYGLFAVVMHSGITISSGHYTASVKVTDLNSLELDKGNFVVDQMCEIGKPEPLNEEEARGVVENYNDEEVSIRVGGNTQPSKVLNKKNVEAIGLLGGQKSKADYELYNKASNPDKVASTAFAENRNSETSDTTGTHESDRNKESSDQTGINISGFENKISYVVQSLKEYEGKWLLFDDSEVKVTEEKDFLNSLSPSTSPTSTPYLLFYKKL
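Step one: compound is pinned into 1nM USP1/UAF1 in HEPES pH 7.8 buffer with TCEP. Step two: 15 min room-temperature incubation. Step three: Ub-Rho (150nM final) starts cleavage, tracked by fluorescence over six one-minute reads.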
12-LOX inh = blocks human arachidonate 12S-lipoxygenase | P18054 | purified 12hLO, xylenol orange hydroperoxide absorbance | 580,000 compounds, 1.1% hits | Potency, µM (highest dose often 108 µM), inactives show at the highest dose activity change, negative = inhibition, usual class: inhibitors; note: % is set by controls: 0 for no effect and ±100 for the full control effect
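Purified human 12hLO (150 nM final) in 25 mM Hepes, 0.01% Triton X-100, pH 7.0 was preincubated 15 min at room temperature with compound. Then 40 uM arachidonic acid was added, 30 min. Hydroperoxide was read by Fe-XO absorbance ratio 573/405 nm.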
EPAC1 agonist = agonists of human EPAC1. Potency, µM (doses to about 154 µM), without a hit: at the highest dose activation, hits mostly activators. 360,000 compounds, 0.073% hits. EPAC1 agonist qHTS, biochemical assay; response scale: 100% = response to 6.5 mM cAMP. O95398; note: nearly all actives have a fitted effect of over 60% in size
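Nucleotide exchange by EPAC1 (100 nM) on Rap1B–BODIPY-GDP (250 nM) in the presence of 50 uM GDP is tracked fluorescently at 480/540 nm over 30 min. Signals are normalized to a 6.5 mM cAMP control.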
EPAC2 agonist = EPAC2 (human) agonism. EPAC2 activation, biochemical qHTS; response scale: 100% = 6.5 mM cAMP response. Potency, µM (series often up to 154 µM), inactives show at the highest dose activation, actives largely listed as activators. 360,000 compounds, 0.079% hits. AID 720711; note: nearly all actives have a fitted effect of over 50% in size
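Nucleotide exchange monitored as fluorescence drop when BODIPY-GDP leaves Rap1B. Reaction: 100 nM EPAC2, 250 nM RAP1B-BODIPY-GDP, 50 uM GDP, room temperature, kinetic read over 30 min. Activity expressed relative to 6.5 mM cAMP.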
EPAC2 antagonist = blocks human EPAC2 exchange factor. Q8WZA2. EPAC2 GEF exchange of Rap1B-BODIPY-GDP, fluorescence. Potency, µM (series often up to 114 µM), for the others: at the highest dose activity, negative = inhibition, most hits filed as inhibitors. 360,000 compounds, 0.18% hits; note: % is set by controls: 0 for no effect and ±100 for the full control effect; nearly all actives have a fitted effect of over 45% in size
EPAC1 antagonist = EPAC1 (human) antagonism; O95398; 360,000 compounds, 0.14% hits; EPAC1 GEF assay, Rap1b-BODIPY-GDP exchange fluorescence; Potency, µM (highest dose often 115 µM), for inactives: at the top dose activity change, negative = inhibition, usual class: inhibitors;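 note: plate controls were vehicle for no effect and positive control for full effect; nearly all actives have a fitted effect of over 50% in size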
* marks the source's active call; other numbers are inactive results; i = inactive; u = inconclusive; x = no result shown; ! = not active in a repeat; [ ] = remark or other dose. Shown are actives, neighbours in structure and some others; about 1.3% of the full set was active somewhere. Calls come from the whole dose curve; as a rule, active = well fitted curve in the direction sought with a large enough effect; inconclusive = small, poorly fitted or top-dose-only effect, or another doubt; inactive = no such curve, though single readings can be large; an effect the other way counts as inactive or inconclusive. Potency is the fitted concentration of half-maximal effect.

SMILES	USP1-UAF1 inh	12-LOX inh	EPAC1 agonist	EPAC2 agonist	EPAC2 antagonist	EPAC1 antagonist
CN(C(=O)COC(=O)c1ccccc1-c1nc2ccccc2s1)C1CCCCC1	x	1.5%	x	x	x	x
Cc1ccc(C2CC(c3cccs3)=NN2C(=O)c2ccco2)o1 (centres undefined)	-23.9%	u	12.2%	9.7%	28.2µM*	-13.4%
CCOC(=O)c1sc(=S)n(-c2ccc(C)cc2)c1N	u	u	-9.5%	-5.7%	1.7%	8.9%
COc1ccccc1NCC(=O)c1ccc(C)c(C)c1	-16.2%	15.8µM*	3.0%	8.2%	0.0%	-8.2%
Nc1c(N(Cc2ccco2)C(=O)COc2ccc3ccccc3c2)c(=O)[nH]c(=O)n1Cc1ccccc1	x	-8.8%	x	x	x	x
O=C(Nc1cccc(C(=O)N2CCN(c3ccccc3)CC2)c1)C1=CSCCO1	x	-5.0%	x	x	x	x
O=C1ON=C(c2ccccc2)/C1=C/c1ccc(O)cc1	-14.8%	44.7µM*	-5.9%	-3.7%	1.6%	7.1%
COc1ccccc1NC(=O)C(C)OC(=O)c1ccsc1 (centres undefined)	x	1.8%	x	x	x	x
S=c1[nH]nc(-c2cc3c(s2)-c2ccccc2CC3)o1	-9.2%	39.8µM*	9.8%	7.2%	-18.1%	u
Cc1ccc2c(c1)C(O)(CC(=O)c1ccco1)C(=O)N2 (centres undefined)	x	0.8%	x	x	x	x
CCC(=O)N1CCN(c2nc(-c3ccco3)c3c(c2C#N)CC(C)(C)SC3)CC1	x	20µM*	x	x	x	x
CC(=O)c1cc(O)c2ccccc2c1O	u	1.58µM*	-2.6%	4.3%	-5.4%	-23.9%
Cc1ccc2c(c1)c1c3n2CCN(C(=O)CCl)C3CCC1 (centres undefined)	-25.0%	11.2µM*	3.5%	2.0%	-22.3%	-24.2%
Cc1ccc2c(c1)c1c(n2CC(O)CNC(CO)(CO)CO)CCCC1 (centres undefined)	-8.2%	2.3%	4.6%	6.6%	12.1%	-10.5%
CC1CCN(C(=O)C2CCN(C(=O)c3ccc4cc[nH]c4c3)CC2)CC1	x	21.8%	x	x	x	x
Cc1cccc(-c2n[nH]c(=S)n2/N=C/C=C/c2ccco2)c1	-21.2%	25.1µM*	-6.3%	-5.4%	0.3%	u
COc1cccc(Oc2coc3cc(OCc4ccc(F)cc4)ccc3c2=O)c1	x	2.7%	x	x	x	x
c1ccc(CNCc2ccc(-c3ccccc3)o2)cc1	x	-50.5%	x	x	x	x
O=C1/C(=C/c2ccc(Cl)c(Cl)c2)C(c2ccccc2)Oc2ccccc21 (centres undefined)	x	-56.0%	x	x	x	x
CCOC(=O)N1CCN(C(=O)Cn2nc(-c3ccc(F)cc3)ccc2=O)CC1	x	27.4%	x	x	x	x
CN(C)c1ccc(Cc2cc3c(O)ccc(O)c3cc(Cc3ccc(N(C)C)cc3)c2=O)cc1	u	u	9.4%	10.2%	-5.5%	50.1µM*
CNc1nc(-c2ccc(NC(C)=O)cc2F)cs1	x	31.6µM*	x	x	x	x
O=C(Cc1c[nH]c2ccccc12)Nc1nc2ccc(Cl)cc2s1	x	3.2%	x	x	x	x
Cc1ccc(-c2ocnc2C(=O)NCCC(C)C)s1	x	-6.1%	x	x	x	x
COc1ccc(/C=N/NC(=O)c2[nH]c3ccc(Cl)cc3c2-c2ccccc2)c(C(=O)O)c1OC	-9.6%	0.0%	-4.4%	-1.5%	3.1%	-15.9%
SMILES	USP1-UAF1 inh	12-LOX inh	EPAC1 agonist	EPAC2 agonist	EPAC2 antagonist	EPAC1 antagonist
CCCCN1C(=O)/C(=C/C=C2/CC(C)(C)CN2C)SC1=S	22.4µM*	u	u	18.0%	56.4%	50.9%
Oc1ccccc1/C=N/Nc1cc(N2CCCC2)nc(N2CCCC2)n1	25.1µM*	u	1.2%	19.4%	-4.4%	-15.0%
CCCCc1c(C)[nH]n(-c2nc(C)c(C(=O)Nc3cccc(OC)c3)s2)c1=O	x	25.6%	x	x	x	x
O=[N+]([O-])c1ccc(NS(=O)(=O)c2ccc(I)s2)c([N+](=O)[O-])c1	x	15.8µM*	x	x	x	x
O=C1c2cccc3c(N4CCCCC4)ccc(c23)C(=O)N1c1cccc(O)c1	u	-19.3%	u	100µM*	78.8%	59.4%
Cc1cccc(C(=O)NC(=S)Nc2ccccc2C(=O)O)c1	-8.3%	39.8µM*	3.7%	8.9%	0.6%	13.9%
Cc1c(S(=O)(=O)N2CCCC2c2ccc(Cl)cc2)cnn1C(F)F (centres undefined)	x	8.6%	x	x	x	x
c1ccc(CCc2nnc3sc(-c4c[nH]c5ccccc45)nn23)cc1	x	31.9%	x	x	x	x
COc1ccc(Oc2cc(CNS(=O)(=O)N3CCOCC3)ccn2)cc1	x	-29.6%	x	x	x	x
C(=N\N=C(c1ccccc1)c1ccccc1)/c1ccsc1	x	6.3%	x	x	x	x
O=C(O)c1csc(N/N=C/c2ccc(Br)cc2)n1	-15.5%	35.5µM*	-10.2%	4.4%	4.2%	-2.2%
COc1cc(/C=C/C(=O)O)cc(Br)c1OC(C)C	x	0.2%	x	x	x	x
COCC(=O)O[C@]1(CCN(C)CCCc2nc3ccccc3[nH]2)CCc2cc(F)ccc2[C@@H]1C(C)C	-15.3%	11.2µM*!	-10.7%	0.8%	-3.9%	7.6%
CCSc1nc2sc3c(c2c(=O)[nH]1)CCc1ccccc1-3	1.4%	-6.9%	-2.7%	16.3%	-29.3%[57.1 µM]	-11.2%
C/C(=N\NC(=O)c1cc2c(s1)CCC(C)C2)c1ccncc1 (centres undefined)	-12.8%	1.78µM*	-6.9%	-2.3%	12.7%	-8.2%
CC(=NNc1ccccc1)C(C)=NNc1ccccc1	-3.1%	39.8µM*	-12.0%	-2.0%	-19.8%	u
COC(=O)CCC(=O)OC1(C)C(=O)C2=CN(C3CCCC3)C(c3ccc(OC)cc3)=CC2=C(Br)C1=O (centres undefined)	25.1µM*	u	-13.2%	9.6%	-20.4%	2.4%
Fc1ccc(CN2CCCCCCC2)c(F)c1	-13.6%	0.447µM*	-8.0%	-5.7%	9.2%[57.1 µM]	-0.6%
FC(F)(F)c1cccc(N/N=C/c2cccc(Br)c2)c1	x	-91.5%	x	x	x	x
